Source: PubChem BioAssay
Rows were chosen to be rich in hits. Some 1.5% of all compounds tested hit in one or more screens of this group.
DAGLB inhibitor = diacylglycerol lipase beta (human) inhibition | Q8NCG7 | HEK293T DAGLB membrane lysate, EnzChek fluorogenic substrate | inhibition, % at 5.17 µM | actives 0.059% (n = 340,000) | AID 504411; in the data active means inhibition above about 34%
Target sequence (Q8NCG7 whole entry, looked up): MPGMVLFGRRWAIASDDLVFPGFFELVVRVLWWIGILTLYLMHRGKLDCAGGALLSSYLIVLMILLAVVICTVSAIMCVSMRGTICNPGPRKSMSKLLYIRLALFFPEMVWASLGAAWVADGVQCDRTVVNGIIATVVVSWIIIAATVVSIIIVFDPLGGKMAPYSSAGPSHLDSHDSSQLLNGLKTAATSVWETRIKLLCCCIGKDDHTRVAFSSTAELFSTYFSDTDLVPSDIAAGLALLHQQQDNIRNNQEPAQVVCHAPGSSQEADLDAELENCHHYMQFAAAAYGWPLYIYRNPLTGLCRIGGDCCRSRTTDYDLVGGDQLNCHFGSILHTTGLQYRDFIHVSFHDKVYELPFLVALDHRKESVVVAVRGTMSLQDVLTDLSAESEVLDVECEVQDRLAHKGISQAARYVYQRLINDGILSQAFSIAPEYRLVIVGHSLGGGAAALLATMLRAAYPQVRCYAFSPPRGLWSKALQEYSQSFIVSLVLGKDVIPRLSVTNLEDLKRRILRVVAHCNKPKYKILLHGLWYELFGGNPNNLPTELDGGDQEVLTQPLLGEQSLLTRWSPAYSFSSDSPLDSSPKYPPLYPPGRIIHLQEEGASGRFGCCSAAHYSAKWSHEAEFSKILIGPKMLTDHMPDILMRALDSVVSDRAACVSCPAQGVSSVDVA
HGIII-sPLA2 inh = Inhibits HGIII-sPLA2 liposome hydrolysis, primary screen; actives 0.56% (n = 370,000); inhibition, % at 12.2 µM; AID 743126; QFRET BODIPY PC-A2 liposome hydrolysis, fluorescence; Q9NZ20;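 active means inhibition above mean plus 3 SD of compounds lying within the high and low control bounds, cut at about 19% in these data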
PLC-gamma1 inh = blocks human PLC-gamma1 enzyme activity | P19174 | purified PLC-gamma1, fluorogenic substrate, fluorescence | inhibition, % at 12.2 µM | actives 0.84% (n = 370,000); in the data active means inhibition above about 9.5%
PLCb3 inh = PLC-beta3 (human) inhibition, primary screen. AID 720704. inhibition, % at 12.2 µM. Purified PLC-beta3, fluorogenic substrate, fluorescence. actives 0.18% (n = 370,000); in the data active means inhibition above about 11%
sPLA2 confirm = human GIII-sPLA2 inhibition, confirmation; shares compounds with HGIII-sPLA2 inh; recombinant hGIII-sPLA2, BODIPY PC-A2 QFRET fluorescence; inhibition, % at 12.2 µM; actives 34% (n = 2,000);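 active means mean inhibition across triplicates above the hit cutoff set in the earlier primary screen, cut at about 19% in these data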
BODIPY interf = 535nm fluorescence interference, HGIII-sPLA2 counter-screen | shares compounds with HGIII-sPLA2 inh | BODIPY FL product fluorescence interference, QFRET | inhibition, % at 12.2 µM | actives 8.5% (n = 2,000);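 active means average inhibition above the solvent-only control mean plus 3 SD, cut at about 6% in these data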
A number is an active result; i = inactive; nt = no result shown.

SMILES	DAGLB inhibitor	HGIII-sPLA2 inh	PLC-gamma1 inh	PLCb3 inh	sPLA2 confirm	BODIPY interf
CN1C(=O)c2cc(NS(=O)(=O)c3cccc(F)c3)ccc2OC[C@@H]2O[C@H](CC(=O)O)CC[C@H]21	nt	i	i	i	nt	nt
O=C(c1ccc([N+](=O)[O-])cc1[N+](=O)[O-])N1CCc2ccccc21	i	i	i	i	nt	nt
COc1ccc(-c2c(C#N)c(SCC(N)=O)nc3c2CCCC3)cc1	i	20	i	i	20	i
C/C(=N\NC(=S)NC(C)C)c1cccc([N+](=O)[O-])c1	i	20	i	i	22	i
COc1cc(/C=N/NC(=O)c2ccc3c(c2)OCCO3)cc(Br)c1O	i	20.1	i	i	i	i
COC(=O)c1sc(C(C)(C)C)cc1CSc1ccccc1	i	21	i	i	i	i
CC(C)C[C@@H]1COc2cc(Br)ccc2S(=O)(=O)N1Cc1cn(CC2CCCCC2)nn1	nt	i	i	i	nt	nt
CCn1cc(CCC(=O)Nc2ccc(Oc3cccnc3)cc2)c2ccccc21	nt	i	i	i	nt	nt
CCC[C@H]1[C@@H](OC(=O)NCc2ccc(OC)c(OC)c2)CC[C@@]23CCCN2C(=O)CCC[C@@H]13	nt	i	i	i	nt	nt
O=C1Nc2ccccc2CCc2ccccc21	i	i	i	i	nt	nt
O=C(COC(=O)/C=C/c1cccc(F)c1)Nc1ccccc1	i	i	i	i	nt	nt
CCOC(=O)[C@@]12CCCC3=C1N(CCC3)C(=O)[C@H]2CC(=O)N1CCN(C(=O)C2CC2)CC1	nt	i	i	i	nt	nt
CC(C)C(=O)Nc1ccc(C(=O)NNC(=S)NC(=O)c2ccccc2[N+](=O)[O-])cc1	i	21	i	i	i	i
Cc1nc2c(C)cccn2c1/C(O)=C1\C(=O)C(=O)N(CCN(C)C)C1c1ccccc1 (stereo not drawn)	i	19.9	i	i	i	i
CCOC(=O)C1(C)CCCCCN1C(=O)c1ccc(N(C)C)cc1 (stereo not drawn)	nt	19.4	i	i	i	i
CN(C)c1ccc(N=Nc2nccs2)cc1	i	25.1	i	i	44.5	18.4
CCc1ccc(NC(=S)Nc2ccc3cn[nH]c3c2)cc1	i	19.3	i	i	i	i
CCCCCN1CCCCC(NC(=O)c2cccc(F)c2)C1=O (stereo not drawn)	nt	i	i	i	nt	nt
O=S(=O)(NNc1nccc(C(F)(F)F)n1)c1cccc(Cl)c1Cl	i	57.8	i	i	84.1	87.6
CC1(NC(=O)c2ccc(C#Cc3cccc(F)c3)cn2)COC1	nt	i	i	i	nt	nt
COc1ccc(C2C(C#N)=C(C)NC(C)=C2C#N)c(OC)c1	i	i	i	i	nt	nt
O=C(NC1CCCCC1)O[C@H]1CC[C@@]23CCCN2C(=O)CCC[C@H]3C1	nt	i	i	i	nt	nt
Cc1ccc(S(=O)(=O)N2CCCC2C(=O)N2CCN(c3ccccc3)CC2)cc1 (stereo not drawn)	nt	i	i	i	nt	nt
CC(C)(C)C(=O)NC(=S)Nc1ccc(C(F)(F)F)cc1	i	21.0	i	i	i	i
S=c1[nH]nc(-c2ccccc2Br)n1Cc1ccccc1	i	26.2	i	i	i	i
SMILES	DAGLB inhibitor	HGIII-sPLA2 inh	PLC-gamma1 inh	PLCb3 inh	sPLA2 confirm	BODIPY interf
N[C@H](C(=O)N[C@@H](Cc1ccccc1)C(=O)N1CCC2CCN(S(=O)(=O)c3ccccc3)CC21)c1ccccc1 (stereo partly drawn)	nt	i	i	i	nt	nt
O=C(NNC(=S)NC(=O)c1ccco1)c1ccc(F)cc1	i	i	i	i	nt	nt
CCN(CC)C(=O)/C(=C/c1ccc2c(c1)OCO2)NC(=O)c1ccc(Br)cc1	i	20.4	i	i	i	i
CCCCC(=O)Nc1ccc(C(=O)NNC(=S)NC(=O)c2ccccc2[N+](=O)[O-])cc1	i	23	i	i	21	i
O=C(COC(=O)c1ncc(Cl)c(Cl)c1Cl)Nc1ccccc1OC(F)F	i	i	i	i	nt	nt
C=CCn1c(=S)[nH]c2ccc(Br)cc2c1=O	i	20	i	i	21	i
Cc1ccc(S(=O)(=O)n2ccc(-c3c(-c4ccccc4)noc3C)n2)cc1	nt	i	i	i	nt	nt
CCN(CC)S(=O)(=O)c1ccc(N2CCOCC2)c(NS(=O)(=O)c2ccc(C(C)C)cc2)c1	i	i	i	i	nt	nt
CCNC(=O)N(C)[C@H]1C[C@H]2c3[nH]c4cccc(-c5cccc(F)c5)c4c3CCN2C(=O)[C@H]1[C@H](C)O	nt	i	i	i	nt	nt
COc1ccc(N2CCN(C(=S)NC(=O)c3cccs3)CC2)c([N+](=O)[O-])c1	i	26.3	i	i	27.5	i
